According to article PMC4336329 (PLoS ONE, 2015):
Hit rate of the full screen: of about 310,000 compounds, about 14,000 (4.5%) showed an effect of 50% or more. The effect is printed as a negative number. For the sample, strong results were picked, then their nearest neighbours and some compounds at random.

These compounds were tested against human ether-à-go-go-related gene (hERG) potassium channel (human, UniProt Q12809) (assay: primary screen, population patch clamp on CHO cells stably expressing hERG; higher = less effect of the substance).
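Also: peak tail current of the secondary pulse compared with the same well before compound.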

Chain of human ether-à-go-go-related gene (hERG) potassium channel (Q12809 whole entry, looked up): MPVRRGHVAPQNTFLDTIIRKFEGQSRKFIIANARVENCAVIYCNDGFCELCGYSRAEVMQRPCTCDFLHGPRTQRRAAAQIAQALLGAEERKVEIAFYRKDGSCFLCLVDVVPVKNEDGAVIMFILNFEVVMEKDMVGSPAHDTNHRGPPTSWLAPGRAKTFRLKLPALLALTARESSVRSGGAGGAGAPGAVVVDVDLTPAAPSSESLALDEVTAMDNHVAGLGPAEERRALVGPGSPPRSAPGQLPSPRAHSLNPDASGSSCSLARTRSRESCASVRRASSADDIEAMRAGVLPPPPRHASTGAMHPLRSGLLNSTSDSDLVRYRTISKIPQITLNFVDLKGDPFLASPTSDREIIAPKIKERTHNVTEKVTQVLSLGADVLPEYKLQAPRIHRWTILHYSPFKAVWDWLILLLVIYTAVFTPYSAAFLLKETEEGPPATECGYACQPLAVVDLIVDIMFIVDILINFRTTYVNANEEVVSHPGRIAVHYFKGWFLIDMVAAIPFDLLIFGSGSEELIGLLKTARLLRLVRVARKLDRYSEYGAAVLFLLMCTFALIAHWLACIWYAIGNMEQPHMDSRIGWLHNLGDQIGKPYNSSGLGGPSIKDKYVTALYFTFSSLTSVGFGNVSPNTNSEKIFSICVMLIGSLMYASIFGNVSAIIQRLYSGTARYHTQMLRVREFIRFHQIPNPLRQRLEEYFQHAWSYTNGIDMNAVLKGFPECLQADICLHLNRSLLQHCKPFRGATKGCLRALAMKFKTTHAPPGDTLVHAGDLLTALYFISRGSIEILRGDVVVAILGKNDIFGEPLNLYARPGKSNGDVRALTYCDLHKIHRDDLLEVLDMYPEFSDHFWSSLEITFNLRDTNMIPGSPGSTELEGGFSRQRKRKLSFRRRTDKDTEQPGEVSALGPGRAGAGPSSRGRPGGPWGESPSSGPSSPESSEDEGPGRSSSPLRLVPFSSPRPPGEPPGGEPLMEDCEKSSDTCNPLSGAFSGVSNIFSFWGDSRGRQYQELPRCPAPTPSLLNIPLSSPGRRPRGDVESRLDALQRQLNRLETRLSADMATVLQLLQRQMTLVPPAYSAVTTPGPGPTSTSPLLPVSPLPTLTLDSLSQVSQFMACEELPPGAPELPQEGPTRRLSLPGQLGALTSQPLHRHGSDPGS

Structure (SMILES) | hERG current change (%, negative = inhibition) at 10uM
N#Cc1ccc(Oc2cc(C(F)(F)F)nc(-c3ccccn3)n2)cc1 | 5.26%
COC(=O)c1ccc(N2CCOCC2)c(F)c1 | 9.09%
CCO[C@H]1OC(C(=O)N2CCOCC2)=C[C@@H](C2CC2)[C@@H]1CCCO | 19.9%
Cc1ccc(N2C(=O)NC(=O)/C(=C\c3ccoc3)C2=O)cc1 | 22%
O=C(Cc1ccc(F)cc1)NCCS(=O)(=O)N1CCN(c2ccccc2)CC1 | 5.42%
Cc1ccc(-c2csc(NC(=O)C3=NN(c4ccccc4)C(=O)CC3)n2)cc1 | 3.35%
Cc1ccc(Oc2nc3ccccc3n3cccc23)cc1 | -10.1%
CCN(Cc1ccncc1)C(=O)c1ccco1 | -73.5%
CCN(CC)CCn1c(NC(=O)c2ccc(C(F)(F)F)cc2)nc2ccccc21 | -25.7%
NC(=O)c1cnn2c(-c3cccc(C(F)(F)F)c3)ccnc12 | -2.33%
COc1ccc(CC(C)CC(=O)NCCc2ccc(OC)c(OC)c2)cc1 (stereo not shown) | 18.9%
O=C(NCCCn1ccnc1)C(=O)NCC(c1ccco1)N1CCN(c2ccccc2)CC1 (stereo not shown) | 1.01%
CCOc1ccc(NC(=S)NC(=O)/C=C/c2ccc(OC)cc2)c([N+](=O)[O-])c1 | 7.26%
O=C(Cn1nnc(-c2ccccc2F)n1)Nc1ccc2c(c1)OCCO2 | 11.3%
COCCCNCC(O)COc1ccccc1F (stereo not shown) | 5.58%
CCN(CC)CCNC(=O)c1cn(C)c2ccc(S(=O)(=O)N(C)C3CCCCC3)cc2c1=O | -42.8%
COc1ccc(-c2nc(CSCC(=O)N3CCN(C)CC3)c(C)o2)cc1OC | 11.7%
O=C(Cn1cc(SCc2ccc(Cl)cc2)c2ccccc21)N1CCOCC1 | -53.3%
O=P(O)(O)O.c1ccc(CN(CC2=NCCN2)c2ccccc2)cc1 | -17.3%
Cn1c(NC(=O)c2ccco2)c(-c2ccccc2)c(=O)c2ccccc21 | 13.6%
CCOc1ccc(S(=O)(=O)N2CCCCC2)cc1NC(=O)CN1C(=O)NC(CC)(c2ccccc2)C1=O (stereo not shown) | -15%
Cn1c(=O)c2c(ncn2CC(=O)OCC(=O)Nc2sccc2C(N)=O)n(C)c1=O | -10.1%
CC1CCN(C(=O)c2[nH]cnc2C(=O)N2CCN(C(=O)OC(C)(C)C)CC2)CC1 | 19%
COc1cccc(C(=O)COC(=O)COc2c(C)cc(C)cc2C)c1 | 1.18%
Cl.O=C(NCCCn1ccnc1)c1ccc(N2CCCCCC2)c([N+](=O)[O-])c1 | -64%
Cc1nc(NCC(c2ccccc2)N(C)C)c2c(C)c(C)sc2n1 (stereo not shown) | -77.1%
CCOc1ccc(S(=O)(=O)N2CCC(C(=O)NCCN3CCOCC3)CC2)cc1C | 1.77%
CCn1c(SCC(=O)Nc2oc(C)c3c(C)n[nH]c(=O)c23)nc2sc(C)c(C)c2c1=O | -61.7%

Structure (SMILES) | hERG current change (%, negative = inhibition) at 10uM
COc1ccc(NC(=O)NCCCCc2ccccc2)cc1 | 1.06%
C=CCn1cc(C(=O)OC)c(=O)c2cc(S(=O)(=O)N3CCCCCC3)ccc21 | -0.223%
O=C(CSc1nnc2n1CCCN2)c1ccc([N+](=O)[O-])cc1 | -49.8%
COc1ccc(CCNC(=O)c2ccc3c(c2)NC(=O)C(CSCc2cc(C)ccc2C)N3)cc1OC (stereo not shown) | 12.2%
CCN(CC)CCOC(=O)c1cccc(Cl)c1.Cl | -32.4%
O=C(Cn1c2ccc(F)cc2c2nc3n(c(=O)c21)CCS3)Nc1ccccc1C(F)(F)F | 15.6%
Cc1ccccc1C(=O)c1ccc2c(c1)n(C)c(=O)n2C | 2.11%
C=CCN(C(=O)CCC(=O)Nc1cc(C)on1)C(C(=O)NC1CCCC1)c1ccc(C)cc1 (stereo not shown) | 0.416%
COc1ccc(CNc2ncc(-c3ccc(F)cc3)n2C)cc1OC.O=C(O)C(=O)O | -65.2%
COc1ccc(C2=Nn3c(nnc3-c3ccco3)SC2)cc1 | -63.6%
O=C(Nc1cccc(Cl)c1)c1ccc(NCCCN2CCOCC2)c([N+](=O)[O-])c1 | -37.9%
O=C1CN(C(=O)CSc2nc(-c3ccc(Cl)cc3)cs2)c2ccccc2N1 | 13.9%
O=C(O)C(=O)O.O=S(=O)(c1cccc(C(F)(F)F)c1)N(CCCN1CCOCC1)Cc1cccs1 | -51%
COc1ccc(C2=NS(=O)(=O)N(C)C(C(=O)Nc3ccc(F)cc3F)=C2)cc1 | 10.1%
COc1ccccc1C(=O)NCC(c1ccco1)N1CCc2ccccc21 (stereo not shown) | -6.41%
CSc1cccc(CN2CCCC(CO)(Cc3cccc(Cl)c3)C2)c1 (stereo not shown) | -29%
O=C(Nc1ccc(N2CCCCC2)cc1)c1cc(S(=O)(=O)N2CCOCC2)ccc1F | -9.76%
COc1ccccc1CNC(=O)CN(C)Cc1ccc(SC)cc1 | -50.8%
CCOC(=O)CC1(c2ccccc2)CCOC(C)(C)C1 (stereo not shown) | 10.2%
COC(=O)[C@@H](NC(=O)NC1CCCc2ccccc21)C(C)C (stereo partly shown) | 9.47%
O=C(c1ccco1)N1CCN(S(=O)(=O)c2ccc(Br)s2)CC1 | -16%
CS(=O)(=O)N1CCN(c2ccnc3cc(Cl)ccc23)CC1 | -78.6%
COc1ccc(OCCCN2CCc3ccccc3C2)cc1.Cl | -47.5%
Cn1cc(CN2CC3C[C@@H]4CC2C[C@H](C3)C4)c(-c2ccc3c(c2)OCCO3)n1 | -8.66%
Cc1cc(C)cc(NC(=O)CCn2ccnc2)c1 | 3.41%
CCOC(=O)c1sc2nc(CSc3ccccc3)nc(N3CCC(C(N)=O)CC3)c2c1C | 17.5%
CN(C)C(CNC(=O)CCCN1C(=O)c2cccc3cccc(c23)C1=O)c1ccccc1 (stereo not shown) | -46.2%
